Type in all cases: functional
In test [1] the target is Solute carrier family 2, facilitated glucose transporter member 1 (Homo sapiens) (UniProt P11166). Description: ST_JUDE_LEISH: Cytotoxicity at 2uM final concentration against transgenic Leishmania Mexicana promastigotes LmGLUT1 that are glucose transport deficient and complemented with the human glucose transporter GLUT1. Activity is measured by DNA content using SYBR green in vitro.

The target in test [2] is Hexose transporter 1 (Plasmodium falciparum) (UniProt O97467). Description: ST_JUDE_LEISH: Cytotoxicity at 2uM final concentration against transgenic Leishmania Mexicana promastigotes LmPfHT that are glucose transport deficient and complemented with the Plasmodium falciparum hexose transporter. Activity is measured by DNA content using SYBR green in vitro.
For test [3], the target named is Glucose transporter (Leishmania mexicana) (UniProt O61059). Kind of test: ST_JUDE_LEISH: Cytotoxicity at 2uM final concentration against transgenic Leishmania Mexicana promastigotes LmGT2 that are glucose transport deficient and complemented with the L. Mexicana glucose transporter 2. Activity is measured by DNA content using SYBR green in vitro.

Sequence of Solute carrier family 2, facilitated glucose transporter member 1 (Homo sapiens) (P11166 whole entry): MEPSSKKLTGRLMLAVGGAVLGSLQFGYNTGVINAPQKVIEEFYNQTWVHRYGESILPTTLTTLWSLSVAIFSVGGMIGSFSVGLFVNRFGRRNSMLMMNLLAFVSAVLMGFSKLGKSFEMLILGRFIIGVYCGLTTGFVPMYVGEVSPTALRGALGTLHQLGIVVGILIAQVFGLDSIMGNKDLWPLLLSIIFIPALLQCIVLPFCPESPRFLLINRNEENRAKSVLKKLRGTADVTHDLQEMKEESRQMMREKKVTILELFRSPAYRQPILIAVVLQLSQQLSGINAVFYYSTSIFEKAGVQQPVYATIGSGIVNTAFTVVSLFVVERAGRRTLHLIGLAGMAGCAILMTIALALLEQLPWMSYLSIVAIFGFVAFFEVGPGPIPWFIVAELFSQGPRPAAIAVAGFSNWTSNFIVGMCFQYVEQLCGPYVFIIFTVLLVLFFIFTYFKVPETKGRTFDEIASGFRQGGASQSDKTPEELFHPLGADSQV

Take `Cc1cccc2nc(-c3ccc(-c4ccc(CN5CCN(CCN6CCOCC6)CC5)cc4)cc3)[nH]c12`: the inhibition is 6.69% in test [1], 8.97% in test [2] and -1.08% in test [3].

Turning to `O=C(NCc1ccccc1)Nc1cccc(-c2cccc(-c3nc4cc(C(F)(F)F)ccc4[nH]3)c2)c1`, the inhibition in test [1] is 4.49%; in test [2] it was 4.71%; in test [3] it was 6.02%.

For `Fc1cc(Cl)ccc1Nc1ccnc2cc(-c3ccc(CN4CCNCC4)o3)ccc12`, the inhibition in test [1] came out at 1.02%; in test [2], 1.16%; in test [3], 1.34%.

Turning to `CCc1cn2c3c(cc(C(=O)N[C@@H](Cc4cccc(F)c4)[C@H](O)CNC4CCOCC4)cc13)N(C)S(=O)(=O)CC2`, the inhibition in test [1] is -0.16%; in test [2], 0.52%; in test [3], 1.47%.

Regarding `Cc1cc(F)ccc1-c1nc(NCCCNCCc2ccccc2)nc2c1ccc(=O)n2-c1c(F)cccc1F`, the values for the inhibition in test [1], in test [2] and in test [3] were 0.55%, 5.5% and 0.76%, respectively.

For the compound `CS(=O)(=O)n1c(CN2CCN(c3ncc(C(F)(F)F)cc3Cl)CC2)nc2ccccc21`, the results for the inhibition in test [1], in test [2] and in test [3] were 8.28%, 7.91% and 5%, respectively.

On to `O=C(NC1CC1)c1ccc(Nc2nccc(-c3c(-c4cccc(NC(=O)c5c(F)cccc5F)c4)nn4ccccc34)n2)cc1`, for which the inhibition in test [1] was found to be 7.45%; in test [2] it was 8.87%; in test [3], 3.41%.

In the case of `O=C(Nc1cccc(-c2cccc(-c3nc4ccccc4[nH]3)c2)c1)c1ccoc1`, the inhibition in test [1] came out at 7.02%; in test [2], 5.63%; in test [3], 3.82%.

As to `O=C(Nc1cc(C(F)(F)F)cc(C(F)(F)F)c1)Nc1cc(C(F)(F)F)cc(C(F)(F)F)c1`, the inhibition came out at 1.91% in test [1], 4.29% in test [2] and 3.86% in test [3].

With `Cc1sc2cc(Cl)cc(Cl)c2c1S(=O)(=O)Nc1ccc2nccc(N3CCNCC3)c2c1`, the inhibition in test [1] was -1.42%; in test [2], -0.22%; in test [3], -0.24%.

In the case of `CCCNCc1ccc(-c2ccc(CN(CCOC)C(=O)/C=C/c3ccccc3C)cc2)nc1`, the inhibition turned out to be 9.67% in test [1], 6.69% in test [2] and 6.86% in test [3].

With `CC(C)(C)CCN1CCC(CNC(=O)c2cc(-c3cccc(C(F)(F)F)c3)cs2)C1` (stereo not given), the inhibition in test [1] is 3.1%; in test [2] it was 2.95%; in test [3] it was -0.8%.

Regarding `CC(=O)Nc1ccc(CNC2Cc3ccc(-c4ccc(Cl)c(Cl)c4)cc3C2)cc1` (stereo not given), the inhibition in test [1] is -0.97%; in test [2], -1.57%; in test [3] it was -0.25%.

For the compound `CCOc1ccc(OCC)c(N2CCN(CCCCNC(=O)c3ccc(NC(=O)c4ccc(Cl)cc4)cc3)CC2)c1`, the inhibition amounted to 3.44% in test [1], 3.28% in test [2] and 3.45% in test [3].

For the compound `CCCCCCCCCN1CC[C@@H](CCCc2ccnc3ccc(O)cc23)[C@@H](CC)C1`, the inhibition was -2.45% in test [1], -2.37% in test [2] and -1.91% in test [3].

With `Cc1cc(CNCCCCCCNCc2ccc(-c3ccccc3)cc2)ccc1O`, the results for the inhibition in test [1], in test [2] and in test [3] were 7.54%, 7.79% and 4.84%, respectively.

Regarding `CCCCCN1CCCC(NS(=O)(=O)c2cccc(C(=O)Nc3cccc(C(F)(F)F)c3)c2)C1` (stereo not given), the inhibition is -0.69% in test [1], -0.64% in test [2] and -2.02% in test [3].

With `Cc1cc(-c2ccc(NC(=O)c3coc4ccc(N5CC(C)N(C)C(C)C5)cc34)cc2C)cc(C)n1` (stereo not given), the results for the inhibition in test [1], in test [2] and in test [3] were 2.55%, 3.78% and 1.55%, respectively.

Regarding `O=C(O)CNCC(O)c1ccccc1` (stereo not given), the figures for the inhibition in test [1], in test [2] and in test [3] were 0.32%, -0.04% and 0.29%, respectively.

Turning to `CNS(=O)(=O)c1ccc2c(c1)nc(C1CCN(CC3CCC(NC(=O)/C=C/c4ccc(Cl)c(Cl)c4)CC3)CC1)n2C` (stereo not given), the values for the inhibition in test [1], in test [2] and in test [3] were 11.9%, 10.9% and 3.47%, respectively.

On to `CC1CCN(c2nc(C(=O)Nc3cccc4c3CCCC4)c(C(C)C)s2)CC1`, for which the inhibition in test [1] worked out at 3.26%; in test [2] it was 4.73%; in test [3] it was 6.09%.

For `CC1CNC(c2ccc(NC(=O)c3ccc(C(=O)Nc4ccc(C5=NC(C)CN5)cc4)cc3)cc2)=N1` (stereo not given), the inhibition in test [1] was found to be 8.16%; in test [2] it was 7.31%; in test [3], 0.91%.

For `Cc1cc(CNC(=O)c2ccc(-c3ccc(-c4nc5cc(C(F)(F)F)ccc5[nH]4)s3)cc2)on1`, the values for the inhibition in test [1], in test [2] and in test [3] were 4.04%, 3.31% and 1.12%, respectively.

Consider `Cc1nccn1Cc1cc(C(C)(C)C)c(O)c(C(C)(C)C)c1`, for which the inhibition in test [1] was 3.44%; in test [2], 2.22%; in test [3] it was 3.5%.

Regarding `CCC[C@@H]1CCN[C@H]([C@H](O)c2ccnc3ccc(OC)cc23)C1`, the inhibition in test [1] worked out at 4.68%; in test [2], 3.5%; in test [3], 4.53%.

Consider `COc1ccc(-n2nc(C(=O)NCCC3=CCCCC3)c3ccccc3c2=O)cc1`, for which the values for the inhibition in test [1], in test [2] and in test [3] were 0.62%, -0.88% and -0.39%, respectively.

Take `CC1(C)Cc2c([nH]c3ccccc23)C(CCCCCCCCC2=NC(C)(C)Cc3c2[nH]c2ccccc32)=N1`: the results for the inhibition in test [1], in test [2] and in test [3] were 8.46%, 6.32% and 0.21%, respectively.

In the case of `CNC(=O)C1Cc2c([nH]c3ccc(Cl)cc23)C2(CCN(CCc3ccccc3)CC2)N1` (stereo not given), the values for the inhibition in test [1], in test [2] and in test [3] were 3.32%, 0.71% and -2.87%, respectively.

With `CCCCN1C(=N)NC(c2ccccc2)(c2ccccc2)C1=O`, the inhibition in test [1] amounted to 5.12%; in test [2] it was 3.94%; in test [3], 3.58%.

As to `COc1ccc(CNc2cc(C)nc3sc4c(c23)CCC2(C4)OCCO2)cc1`, the inhibition in test [1] was found to be 1.79%; in test [2] it was 1.85%; in test [3] it was 0.47%.

On to `Cc1cccc2nc(-c3ccc(-c4cccc(NC(=O)c5cncn5C)c4)cc3)[nH]c12`, for which the inhibition stood at 5.73% in test [1], 5.37% in test [2] and 5.41% in test [3].

Consider `O=C(Cc1ccc(Nc2nccc(Nc3cccc4[nH]ncc34)n2)cc1)Nc1ccc(C(F)(F)F)cc1`, for which the inhibition is 5.9% in test [1], 6.7% in test [2] and 4.78% in test [3].

In the case of `COc1cc2nc(N3CCC(CNC(=O)c4ccc(OC(F)(F)F)cc4)CC3)nc(N)c2cc1OC`, the inhibition in test [1] is -0.03%; in test [2], 0.04%; in test [3] it was 0.16%.

`Nc1ncnc2occ(-c3ccc(NC(=O)Nc4cc(C(F)(F)F)ccc4F)cc3)c12`: the inhibition is 0.61% in test [1], 2.93% in test [2] and -2.03% in test [3].

Turning to `CCC(C)NCCC(c1ccccc1)c1ccccc1O` (stereo not given), the inhibition in test [1] came to 5.11%; in test [2], 4.69%; in test [3], 4.41%.

Broadly, the inhibition is the change of the read-out against control, counted positive when it falls.

Values taken from ChEMBL document CHEMBL3433997, “St. Jude Leishmania screening dataset” (2016).
